# In PubChem BioAssay (NCI):
# The panel holds about 83,000 compounds, 20% with a hit somewhere; the sample as a whole holds those more often.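 In brief: 96-well plates, 48 h treatment, single concentration, percent growth endpoint.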 Unmarked numbers belong to inactive results. Calls of active or inactive are those of the source. The calls were made as follows: active = growth percent below 10; inactive = the rest.
# Test system: MDA-MB-468 breast
# Test: NCI-60 one-dose screen, 48 h (100 = growth as untreated, 0 = no growth, -100 = all killed)
# Conditions: 10 µM unless noted
row,SMILES,growth
1,COc1ccc(CN(c2ccc(C)cc2)C2OC(=O)c3ccccc32)cc1OC (stereo not given),90.2%
2,Nc1ncc([N+](=O)[O-])cn1,96.2%
3,CC1=C(C)C[C@]2(C(=O)O[C@H]3CCCC[C@@H]32)[S@](=O)C1,114%
4,COc1ccc(C2CC(c3ccccc3)=NN2c2nc(C)c(C(C)=O)s2)cc1 (stereo not given),100%
5,C=C(C)[C@@H]1CC[C@]2(CO)CC[C@]3(C)[C@H](CC[C@@H]4[C@@]5(C)CCCNC(C)(C)[C@@H]5CC[C@]43C)[C@@H]12,11.7%
6,COC(=O)c1nc(-c2ccc(C)cc2)oc1S(=O)(=O)c1cccc(OC)c1,71.7%
7,O=C1CN(CCN2CC(=O)N(Cc3ccccc3)C(=O)C2)CC(=O)N1Cc1ccccc1,107%
8,Cc1nc2c(c(=O)[nH]1)C(c1ccccc1)c1ccc3ccccc3c1O2 (stereo not given),22.9%
9,COc1ccc(-c2nc3cccc(O)c3c(=O)n2Cc2ccccc2)cc1COc1ccc(NC(C)=O)cc1,71.9% [3 µM]
10,NS(=O)(=O)c1ccc(N2N=C(c3ccc(Br)cc3)CC2c2cn(-c3ccccc3)nc2-c2ccc(Cl)cc2)cc1 (stereo not given),112%
11,N#Cc1cccc(C2C3=C(COC3=O)N(CCO)c3cc4c(cc32)OCO4)c1 (stereo not given),21%
12,Cc1nc2ccccc2c(/C=C/c2ccc(Cl)cc2)c1C(=O)/C=C/c1cccs1,79.7%
13,COc1ccc(CNc2ccc3nc(NC(=O)CN4CCCCCC4)sc3c2)cc1,46.8%
14,N=C(N)c1ccc(-c2ccc(-c3ccc(F)cc3)s2)cc1,-90.7% (active)
15,COc1cc(C)cc2oc3oc(=O)c(C(=O)c4cc5cc(Br)ccc5o4)cc3c(=O)c12,107%
16,Cc1ccc(/C=C2/C(=O)Nc3cc(Cl)c(-c4csc(N)n4)cc32)cc1,15.2%
17,C=C1CC[C@@H]2[C@](C)(COC(C)=O)[C@H](OC(C)=O)CC[C@@]2(C)[C@@H]1CC(Nc1ccc(S(=O)(=O)Nc2nccs2)cc1)C1=CCOC1=O (stereo not given in full),-59.9% (active)
18,COc1cnc2c(c1)C(=O)c1c-2n(CCCNC2=NCCS2)c(=O)c2cc(Cl)ccc12,-4.65% (active)
19,C[C@@H]1NC(=O)[C@H](Cc2ccccc2)N(Cc2cccnc2)C1=O,108%
20,CCOC(=O)CNC1=C(Cl)C(=O)N(Cc2ccc(Cl)cc2)C1=O,105%

row,SMILES,growth
1,COc1ccc(-c2cc(-c3ccc(OC)c(OC)c3)nc(SCCCC(=O)NO)n2)cc1,-30.7% (active)
2,Fc1ccccc1-c1nc(-c2nc3cc(Cl)c(Cl)cc3[nH]2)c2ccccn12,63.1%
3,CN1CCN(c2ccc3nc(-c4[nH]ncc4Nc4ncnc5[nH]ccc45)[nH]c3c2)CC1,-55.6% (active)
4,COc1ccc2cc(-c3ccc(-c4ccc(C(=N)N)cc4)s3)ccc2c1,98.2%
5,O=C1CC[C@H](c2ccc(O)c3c2C(=O)[C@@H]2O[C@@H]2C3=O)c2cccc(O)c21,-64.8% (active)
6,Nc1c(C(=O)O)[nH]c(=O)[nH]c1=O,103%
7,O=C(NC1CCNCC1)c1[nH]ncc1NC(=O)c1c(Cl)cccc1Cl,-37.2% (active)
8,COc1ccc(/C=C\c2cc(OC)c(OC)c(OC)c2)cc1OC(=O)c1cccc(Cn2cc(CCOC(=O)[C@H](N)Cc3cn(C)c4ccccc34)nn2)c1,13.9%
9,O=C(O)c1ccccc1Oc1cc(-c2ccco2)nc(OCCN2CCOCC2)n1,105%
10,CN(C)c1cnccn1,56.1%
11,CC(C)(C)c1ccc(CCO)cc1,124%
12,CC(=O)O[C@@H]1CCN2C(=O)N(C)c3ccccc3[C@@H]2C1,126%
13,CC(=O)C(C(C)=O)C(c1ccccc1)C(C(C)=O)C(C)=O,98.6%
14,O=C(C[n+]1cccc(Br)c1)c1ccc2c(c1)CCCC2,94%
15,O=C(N/N=C/c1ccco1)c1[nH]c2ccc(Br)cc2c1-c1ccccc1,14.9%
16,C/C(CC1(O)C(=O)Nc2ccccc21)=N\O (stereo not given),92%
17,Cn1c(SCC(=O)Nc2ccc(-c3nc4ccc([N+](=O)[O-])cc4[nH]3)cc2)nc2ccccc2c1=O,56.5%
18,CCOP(C)(=O)/C(Cc1ccc(OC)c(OC)c1)=N\O (stereo not given),96.5%
19,COc1ccc(-c2cc(-c3ccc(Cl)cc3)c(C#N)c(=O)n2Cc2ccc(C(=O)Nc3ccccc3N)cc2)cc1,63.8%
20,COc1cc(C2CC(c3cccc(Nc4ccnc5cc(Cl)ccc45)c3)=NN2c2ccc(Cl)cc2)cc(OC)c1OC (stereo not given),74.4%
